Experimental data: the supplement of paper PMC8728848
Shown is part of a subset that was picked to be rich in the strongest signals.

What was measured:
Assay in all cases: glycan array binding signal (z-score within array); higher = stronger binding
Conditions in all cases: glycan notation: IUPAC condensed, linker removed
[1] = target: Gal(b1-4)GlcNAc(b1-3)[Gal(b1-4)GlcNAc(b1-6)]Gal(b1-4)GlcNAc
How it was run: (§1)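 From the Consortium for Functional Glycomics database, 3228 arrays were curated, keeping only those whose protein sequence was available. Binding is given as a within-array Z-score averaged across arrays sharing a protein sequence and across linkers. Negative Z-scores can be read as non-binding.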

[2] = target: Gal(b1-4)GlcNAc(b1-6)Gal(b1-4)GlcNAc
How it was run: as §1

[3] = target: GalNAc(b1-4)GlcNAc(b1-3)GalNAc(b1-4)GlcNAc
How it was run: as §1

[4] = target: GalNAc(b1-6)GalNAc
How it was run: as §1

[5] = target: GalNAc4S6S(b1-4)GlcNAc
How it was run: as §1

[6] = target: GlcA3S(b1-3)Gal(b1-4)GlcNAc(b1-2)Man
How it was run: as §1

[7] = target: GlcNAc(b1-2)[GlcNAc(b1-4)]Man(a1-3)[GlcNAc(b1-4)][GlcNAc(b1-2)Man(a1-6)]Man(b1-4)GlcNAc(b1-4)GlcNAc
How it was run: as §1

[8] = target: GlcNAc(b1-2)[GlcNAc(b1-6)]Man(a1-6)[GlcNAc(b1-2)Man(a1-3)]Man(b1-4)GlcNAc(b1-4)[Fuc(a1-6)]GlcNAc
How it was run: as §1

[9] = target: GlcNAc(b1-2)[GlcNAc(b1-6)]Man(a1-6)[GlcNAc(b1-4)][GlcNAc(b1-2)Man(a1-3)]Man(b1-4)GlcNAc(b1-4)GlcNAc
How it was run: as §1

[10] = target: GlcNAc(b1-3)Gal(b1-3)GalNAc
How it was run: as §1

[11] = target: GlcNAc(b1-3)Gal(b1-4)GlcNAc(b1-3)Gal(b1-4)GlcNAc(b1-2)Man(a1-3)[GlcNAc(b1-3)Gal(b1-4)GlcNAc(b1-3)Gal(b1-4)GlcNAc(b1-2)Man(a1-6)]Man(b1-4)GlcNAc(b1-4)GlcNAc
How it was run: as §1

[12] = target: GlcNAc(b1-3)Gal(b1-4)GlcNAc(b1-3)Gal(b1-4)GlcNAc(b1-3)Gal(b1-4)GlcNAc(b1-2)[GlcNAc(b1-3)Gal(b1-4)GlcNAc(b1-3)Gal(b1-4)GlcNAc(b1-3)Gal(b1-4)GlcNAc(b1-6)]Man(a1-6)[GlcNAc(b1-3)Gal(b1-4)GlcNAc(b1-3)Gal(b1-4)GlcNAc(b1-3)Gal(b1-4)GlcNAc(b1-2)Man(a1-3)]Man(b1-4)GlcNAc(b1-4)[Fuc(a1-6)]GlcNAc
How it was run: as §1

[13] = target: GlcNAc(b1-4)Gal(b1-4)GlcNAc
How it was run: as §1

[14] = target: Kdn(a2-3)Gal(b1-3)GalNAc
How it was run: as §1

[15] = target: Kdn(a2-3)Gal(b1-4)[Fuc(a1-3)]GlcNAc
How it was run: as §1

[16] = target: Man(a1-2)Man(a1-2)Man(a1-3)Man
How it was run: as §1

[17] = target: MurNAc(b1-4)GlcNAc
How it was run: as §1

[18] = target: Neu5Ac(a2-3)Gal(b1-3)GlcNAc(b1-6)GalNAc
How it was run: as §1

[19] = target: Neu5Ac(a2-3)Gal(b1-3)]Neu5Ac(a2-3)Gal(b1-4)]GlcNAc
How it was run: as §1

[20] = target: Neu5Ac(a2-3)Gal(b1-4)GlcNAc
How it was run: as §1

[21] = target: Neu5Ac(a2-3)Gal(b1-4)GlcNAc(b1-2)Man(a1-3)[GlcNAc(b1-4)][Neu5Ac(a2-3)Gal(b1-4)GlcNAc(b1-2)Man(a1-6)]Man(b1-4)GlcNAc(b1-4)GlcNAc
How it was run: as §1

[22] = target: Neu5Ac(a2-3)Gal(b1-4)GlcNAc(b1-3)Gal
How it was run: as §1

[23] = target: Neu5Ac(a2-3)Gal(b1-4)GlcNAc(b1-3)Gal(b1-4)GlcNAc(b1-3)Gal(b1-4)GlcNAc(b1-2)Man(a1-3)[Neu5Ac(a2-3)Gal(b1-4)GlcNAc(b1-3)Gal(b1-4)GlcNAc(b1-3)Gal(b1-4)GlcNAc(b1-2)Man(a1-6)]GalNAc
How it was run: as §1

[24] = target: Neu5Ac(a2-3)Gal(b1-4)GlcNAc(b1-3)Gal(b1-4)GlcNAc(b1-3)[Neu5Ac(a2-3)Gal(b1-4)GlcNAc(b1-3)Gal(b1-4)GlcNAc(b1-6)]GalNAc
How it was run: as §1

[25] = target: Neu5Ac(a2-3)Gal(b1-4)[Fuc(a1-3)]GlcNAc(b1-2)Man
How it was run: as §1

[26] = target: Neu5Ac(a2-3)Gal(b1-4)[Fuc(a1-3)]GlcNAc(b1-3)Gal
How it was run: as §1

[27] = target: Neu5Ac(a2-3)Gal(b1-4)[Fuc(a1-3)]GlcNAc(b1-3)Gal(b1-4)[Fuc(a1-3)]GlcNAc(b1-3)Gal(b1-4)[Fuc(a1-3)]GlcNAc
How it was run: as §1

[28] = target: Neu5Ac(a2-3)Gal(b1-4)[Fuc(a1-3)]GlcNAc(b1-6)[Gal(b1-3)]GalNAc
How it was run: as §1

[29] = target: Neu5Ac(a2-3)[GalNAc(b1-4)]Gal(b1-4)GlcNAc
How it was run: as §1

[30] = target: Neu5Ac(a2-6)Gal(b1-4)Glc
How it was run: as §1

[31] = target: Neu5Ac(a2-8)Neu5Ac(a2-3)Gal(b1-4)Glc
How it was run: as §1

[32] = target: Neu5Ac(a2-8)Neu5Ac(a2-3)Gal(b1-4)GlcNAc
How it was run: as §1

[33] = target: Neu5Ac(a2-8)Neu5Ac(a2-8)Neu5Ac(a2-8)Neu5Ac(a2-3)[GalNAc(b1-4)]Gal(b1-4)Glc
How it was run: as §1

B1: Awp1 (Candida glabrata) (protein)
chain: MSLITIFAFLIKATLVLSLDILTPTTLTGDQTFNEDVSVVSSLTLNDGSQYLFNNLLQIAPSSASVTANALAAVSVFTFSLPPSSSLSNSGTLIISNSNTGPSTEQHIVITPNVMANTGTITLSLAHTNTDSSSTLIIDPVTFYNTGTINYESIGSETNDPSLTGNILSIGSSGRTLQNLGTINLNAANSYYLLGTITENSGSINVQKGFLYVNALDFIGNTINLSTTTALAFISPVSQVVRVRGVFFGNIIASVGSSGTFSYNTQTGILTVTTNGVYSYDIGCGYNPALMSGQQETLSFQGNPYDTFLVLVNQPIPSDLTCAAVSSSITPSSSVEPSSSVVPSSSVEPSSSVEPSSSVEPSSSVEPSSSVEPSSSVEPSSSVEPSSSVEPSSSVEPSSSVEPSSSVEPSSSVEPSSSVEPSSSVEPSSSVEPSSSVEPSSSVEPSSSVEPSSSVEPSSLIVPSSSVEPSSSVLPSSSVVPSSSVEPSTPPIPSSSVEPSSSVVPSSPAVPSSSVEPSTPPIPSSSVVSASVFDTSSTLPSSPSVPPSSVSPSTISTPSSSAAPSSFCPTCVSSGTPPAPSSSAIVPTSSAGGGNGGDNREPGAAGQPGAAGQPGAAGQPGAAGQPGAAGQPGAAGQPGAAGQPGAAGQPGAAGQPGAAGQPGAGFGVGSEQPTPGAGAGSGSADGNQSGTGSGTGNGQQGSGQAGSGQAGSGQEGSGQAGSGQAGSGQAGSGQAGSGQAGLDNTASGQSEGGQASAMDGDQSGRDGQSNSGSLLQPNAQQGTGSGTGSDIGADQASGESPGQIGDAQPGSGTDQSSGRHSLAAEARTSQSHSLAADARTRSTTRQTSVIAPDTAPGTASGTAPGTAPGTAVVTTFHGCGTVNHKGMINILLALALLVLL
[1]
  glycan array binding signal (z-score): -0.342
[2]
  glycan array binding signal (z-score): -0.366
[3]
  glycan array binding signal (z-score): 1.95
[4]
  glycan array binding signal (z-score): 2.29
[5]
  glycan array binding signal (z-score): 1.51
[6]
  glycan array binding signal (z-score): 0.488
[7]
  glycan array binding signal (z-score): 0.047
[8]
  glycan array binding signal (z-score): -0.571
[9]
  glycan array binding signal (z-score): -1
[10]
  glycan array binding signal (z-score): 2.02
[11]
  glycan array binding signal (z-score): -0.505
[12]
  glycan array binding signal (z-score): 2.24
[13]
  glycan array binding signal (z-score): 1.07
[14]
  glycan array binding signal (z-score): -1.24
[15]
  glycan array binding signal (z-score): -0.924
[16]
  glycan array binding signal (z-score): -0.346
[17]
  glycan array binding signal (z-score): -1.87
[18]
  glycan array binding signal (z-score): 0.214
[19]
  glycan array binding signal (z-score): 0.442
[20]
  glycan array binding signal (z-score): 0.13
[21]
  glycan array binding signal (z-score): 0.483
[22]
  glycan array binding signal (z-score): 0.691
[23]
  glycan array binding signal (z-score): 1.61
[24]
  glycan array binding signal (z-score): -0.297
[25]
  glycan array binding signal (z-score): -0.217
[26]
  glycan array binding signal (z-score): 0.412
[27]
  glycan array binding signal (z-score): -0.603
[28]
  glycan array binding signal (z-score): -0.493
[29]
  glycan array binding signal (z-score): -0.217
[30]
  glycan array binding signal (z-score): -1.39
[31]
  glycan array binding signal (z-score): 0.225
[32]
  glycan array binding signal (z-score): -0.772
[33]
  glycan array binding signal (z-score): -1.71
